According to PubChem BioAssay (EPA / NIEHS):
The source made the active and inactive calls. The calls were made as follows: active = hit-call score of the fitted dose curve at least 0.9, where 1 is the maximum; inactive = score below 0.9.

Experiments:
Settings in all cases: mRNA level, 48 h; actives raise or lower the signal
CYP2C9 (gene 1559) = assay: LTEA_HepaRG_CYP2C9: Life Technologies and Expression Analysis (LTEA) Assay for CYP2C9 using HepaRG (AID 2283484)
Procedure, shortened: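 HepaRG, 48 h dosing, 8-pt half-log series, top 100 uM, 0.5% DMSO vehicle. Read-out: CYP2C9 transcript by TaqMan qRT-PCR, housekeeping-normalized (ACTB/GAPDH/POLR2A). Gain or loss fitted vs DMSO baseline.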

CYP2E1 (gene 1571) = assay: LTEA_HepaRG_CYP2E1: Life Technologies and Expression Analysis (LTEA) Assay for CYP2E1 using HepaRG (AID 2283485)
Procedure, shortened: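 Assay uses 48 h exposure of HepaRG hepatic cells, eight concentrations to 100 uM. Expression of CYP2E1 is quantified by TaqMan qRT-PCR with ACTB, GAPDH and POLR2A normalization; curves fitted in both directions relative to vehicle.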

CYP4A11 (gene 1579) = assay: LTEA_HepaRG_CYP4A11: Life Technologies and Expression Analysis (LTEA) Assay for CYP4A11 using HepaRG (AID 2283486)
Procedure, shortened: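 Differentiated HepaRG cells, serum-free induction medium, exposed 48 h in duplicate to 8-point half-log series from 100 uM in 0.5% DMSO. CYP4A11 mRNA measured by qRT-PCR, normalized to ACTB, GAPDH, POLR2A; bidirectional fit versus DMSO.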

[1] = read-out: DNA damage-inducible transcript 3 (DDIT3), DDIT3 (gene 1649); assay: LTEA_HepaRG_DDIT3: Life Technologies and Expression Analysis (LTEA) Assay for DNA damage-inducible transcript 3 (DDIT3) using HepaRG (AID 2283488)
Procedure, shortened: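 Eight-point concentration-response (100 uM highest, half-log dilutions) in HepaRG, 48 h, duplicate wells. Endpoint: qRT-PCR mRNA, normalized (ACTB, GAPDH, POLR2A), bidirectional fitting with DMSO as baseline.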

[2] = read-out: Pro-epidermal growth factor (Homo sapiens) (UniProt P01133); assay: LTEA_HepaRG_EGF: Life Technologies and Expression Analysis (LTEA) Assay for Epidermal growth factor (EGF) using HepaRG (AID 2283489)
Procedure, shortened: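 Differentiated human HepaRG cells, plated 48 h then switched to serum-free induction medium, were exposed for 48 h to test chemicals (8-point half-log series, top 100 uM, 0.5% DMSO). EGF mRNA was quantified by qRT-PCR, normalized to ACTB, GAPDH, POLR2A.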

[3] = read-out: Early growth response protein 1 (EGR1) transcription factor, EGR1 (gene 1958); assay: LTEA_HepaRG_EGR1: Life Technologies and Expression Analysis (LTEA) Assay for Early growth response protein 1 (EGR1) transcription factor using HepaRG (AID 2283490)
Procedure, shortened: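 HepaRG, 48 h exposure, 8-pt half-log series from 100 uM, 0.5% DMSO vehicle; EGR1 transcript by TaqMan qRT-PCR (Fluidigm array), housekeeping-normalized; bidirectional fit relative to DMSO baseline.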

[4] = read-out: Ezrin (EZR), EZR (gene 7430); assay: LTEA_HepaRG_EZR: Life Technologies and Expression Analysis (LTEA) Assay for Ezrin (EZR) using HepaRG (AID 2283491)
Procedure, shortened: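 Differentiated human HepaRG cells, 48 h after plating, were exposed in serum-free induction medium for 48 hours to eight half-log concentrations up to 100 uM in 0.5% DMSO. EZR mRNA was measured by TaqMan qRT-PCR, normalized to ACTB, GAPDH and POLR2A, and fitted bidirectionally against DMSO.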

CYP3A5 (gene 1577) = assay: LTEA_HepaRG_CYP3A5: Life Technologies and Expression Analysis (LTEA) Assay for CYP3A5 using HepaRG (AID 2283493)
Procedure, shortened: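 Readout was CYP3A5 mRNA by qRT-PCR. HepaRG cultures were exposed for 48 h in serum-free induction medium to chemicals at up to 100 uM, and responses were fitted in both directions relative to DMSO vehicle.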

[5] = read-out: Fatty Acid-Binding Protein 1 (FABP1), FABP1 (gene 2168); assay: LTEA_HepaRG_FABP1: Life Technologies and Expression Analysis (LTEA) Assay for Fatty Acid-Binding Protein 1 (FABP1) using HepaRG (AID 2283494)
Procedure, shortened: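 qRT-PCR readout of FABP1 transcript (normalized to three housekeeping genes) after 48 h chemical exposure of HepaRG cells; eight concentrations, half-log steps, max 100 uM, 0.5% DMSO vehicle; gain or loss fitted relative to DMSO baseline.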

[6] = read-out: Cytochrome P450 4A22 (Homo sapiens) (UniProt Q5TCH4); assay: LTEA_HepaRG_CYP4A22: Life Technologies and Expression Analysis (LTEA) Assay for Cytochrome P450 4A22 (CYP4A22) using HepaRG (AID 2283495)
Procedure, shortened: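 qRT-PCR of CYP4A22 mRNA (Fluidigm TaqMan, normalized to three housekeeping genes) after 48 h chemical exposure of HepaRG cells; 8-point half-log series, top 100 uM, 0.5% DMSO vehicle. Bidirectional curve fitting vs DMSO baseline.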

[7] = read-out: Glutathione S-Transferase (GSTA2), GSTA2 (gene 2939); assay: LTEA_HepaRG_GSTA2: Life Technologies and Expression Analysis (LTEA) Assay for Glutathione S-Transferase (GSTA2) using HepaRG (AID 2283497)
Procedure, shortened: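 qRT-PCR readout of GSTA2 transcript, normalized to three housekeeping genes, fitted bidirectionally against 0.5% DMSO baseline. Differentiated HepaRG cells received compound for 48 h at 8 concentrations (top 100 uM, half-log steps).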

[8] = read-out: Glutamate-cysteine ligase catalytic (GCLC), GCLC (gene 2729); assay: LTEA_HepaRG_GCLC: Life Technologies and Expression Analysis (LTEA) Assay for Glutamate-cysteine ligase catalytic (GCLC) using HepaRG (AID 2283498)
Procedure, shortened: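 HepaRG, 48 h exposure, 8-pt half-log series from 100 uM, 0.5% DMSO vehicle; TaqMan qRT-PCR for GCLC mRNA, housekeeping-normalized; bidirectional curve fit vs DMSO baseline.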

[9] = read-out: growth arrest and DNA damage 45 (GADD45G), GADD45G (gene 10912); assay: LTEA_HepaRG_GADD45G: Life Technologies and Expression Analysis (LTEA) Assay for growth arrest and DNA damage 45 (GADD45G) using HepaRG (AID 2283499)
Procedure, shortened: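 Differentiated human HepaRG cells in serum-free induction medium were exposed for 48 h to 8 half-log concentrations up to 100 uM in 0.5% DMSO, in duplicate. GADD45G mRNA was measured by TaqMan qRT-PCR, normalised to ACTB, GAPDH and POLR2A, and fitted bidirectionally against DMSO.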

[10] = read-out: Glutamate-cysteine ligase regulatory (GCLM), GCLM (gene 2730); assay: LTEA_HepaRG_GCLM: Life Technologies and Expression Analysis (LTEA) Assay for Glutamate-cysteine ligase regulatory (GCLM) using HepaRG (AID 2283500)
Procedure, shortened: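 In this multiplexed HepaRG gene-expression assay, GCLM mRNA change after 48 h treatment (8 concentrations, max 100 uM) was scored against DMSO by bidirectional curve fitting.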

[11] = read-out: Glutathione S-transferase M3 (GSTM3), GSTM3 (gene 2947); assay: LTEA_HepaRG_GSTM3: Life Technologies and Expression Analysis (LTEA) Assay for Glutathione S-transferase M3 (GSTM3) using HepaRG (AID 2283501)
Procedure, shortened: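 Differentiated HepaRG cells in serum-free induction medium were exposed in duplicate for 48 h to 8 half-log concentrations up to 100 uM in 0.5% DMSO. GSTM3 mRNA was measured by TaqMan qRT-PCR, normalized to ACTB/GAPDH/POLR2A, and fitted bidirectionally versus DMSO.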

[12] = read-out: Heat shock 70 kDa protein 1 (HSPA1A), gene 3303; assay: LTEA_HepaRG_HSPA1A: Life Technologies and Expression Analysis (LTEA) Assay for Heat shock 70 kDa protein 1 (HSPA1A) using HepaRG (AID 2283502)
Procedure, shortened: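 An oxidative-stress marker readout: HepaRG cells treated 48 h in duplicate with an eight-point series (highest 100 uM) had HSPA1A mRNA quantified by TaqMan qRT-PCR. Activity was fitted in both directions using 0.5% DMSO as baseline.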

[13] = read-out: Hypoxia-inducible factor 1-alpha (Homo sapiens) (UniProt Q16665); assay: LTEA_HepaRG_HIF1A: Life Technologies and Expression Analysis (LTEA) Assay for Hypoxia-inducible factor 1 (HIF1A) Trancription factor using HepaRG (AID 2283503);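 also: HIF1A transcript by TaqMan qRT-PCR normalized to ACTB GAPDH and POLR2A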
Procedure, shortened: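 Gain- or loss-of-signal HIF1A mRNA changes are fitted against a DMSO baseline. HepaRG cultures receive eight concentrations, highest 100 uM, for 48 h in serum-free induction medium with 0.5% DMSO.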

[14] = read-out: Cytochrome P450 3A4 (Homo sapiens) (UniProt P08684); assay: LTEA_HepaRG_CYP3A4: Life Technologies and Expression Analysis (LTEA) Assay for CYP3A4 using HepaRG (AID 2283487)
Procedure, shortened: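 Differentiated HepaRG cells in serum-free induction medium exposed in duplicate for 48 h to 8 half-log concentrations up to 100 uM in 0.5% DMSO. CYP3A4 mRNA measured by qRT-PCR normalized to ACTB, GAPDH and POLR2A; bidirectional fit versus DMSO.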

[15] = read-out: Cytochrome P450 7A1 (Homo sapiens) (UniProt P22680); assay: LTEA_HepaRG_CYP7A1: Life Technologies and Expression Analysis (LTEA) Assay for Cytochrome P450 7A1 (CYP7A1) using HepaRG (AID 2283496)
Procedure, shortened: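 Using 0.5% DMSO as vehicle and baseline, chemicals were tested in duplicate over an 8-point range from 100 uM on HepaRG cells for 48 h; qRT-PCR signals were normalised to ACTB, GAPDH and POLR2A.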

Measured: AC50

Chain of Hypoxia-inducible factor 1-alpha (Homo sapiens) (Q16665 whole entry, looked up): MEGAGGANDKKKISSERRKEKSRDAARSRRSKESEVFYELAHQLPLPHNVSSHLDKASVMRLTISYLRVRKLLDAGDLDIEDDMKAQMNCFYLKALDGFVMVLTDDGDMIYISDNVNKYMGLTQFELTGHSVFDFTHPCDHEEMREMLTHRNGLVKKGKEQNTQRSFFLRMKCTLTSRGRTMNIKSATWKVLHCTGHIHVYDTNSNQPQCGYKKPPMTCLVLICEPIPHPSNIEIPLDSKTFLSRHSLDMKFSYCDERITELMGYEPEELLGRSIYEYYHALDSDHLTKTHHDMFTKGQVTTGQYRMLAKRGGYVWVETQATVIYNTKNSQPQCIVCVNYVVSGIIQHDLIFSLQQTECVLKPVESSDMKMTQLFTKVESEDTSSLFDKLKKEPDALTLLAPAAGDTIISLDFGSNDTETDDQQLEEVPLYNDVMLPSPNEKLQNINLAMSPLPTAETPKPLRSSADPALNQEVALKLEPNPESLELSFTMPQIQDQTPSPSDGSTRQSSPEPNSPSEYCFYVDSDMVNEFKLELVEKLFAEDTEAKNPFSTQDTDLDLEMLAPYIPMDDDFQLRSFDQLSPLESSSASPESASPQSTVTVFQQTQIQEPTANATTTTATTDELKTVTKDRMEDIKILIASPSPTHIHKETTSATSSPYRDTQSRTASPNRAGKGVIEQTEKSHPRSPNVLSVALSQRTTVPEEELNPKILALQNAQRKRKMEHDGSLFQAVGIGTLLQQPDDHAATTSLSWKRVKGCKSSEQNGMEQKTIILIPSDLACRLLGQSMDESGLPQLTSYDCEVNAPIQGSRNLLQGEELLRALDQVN
Chain of Cytochrome P450 3A4 (Homo sapiens) (P08684 whole entry, looked up): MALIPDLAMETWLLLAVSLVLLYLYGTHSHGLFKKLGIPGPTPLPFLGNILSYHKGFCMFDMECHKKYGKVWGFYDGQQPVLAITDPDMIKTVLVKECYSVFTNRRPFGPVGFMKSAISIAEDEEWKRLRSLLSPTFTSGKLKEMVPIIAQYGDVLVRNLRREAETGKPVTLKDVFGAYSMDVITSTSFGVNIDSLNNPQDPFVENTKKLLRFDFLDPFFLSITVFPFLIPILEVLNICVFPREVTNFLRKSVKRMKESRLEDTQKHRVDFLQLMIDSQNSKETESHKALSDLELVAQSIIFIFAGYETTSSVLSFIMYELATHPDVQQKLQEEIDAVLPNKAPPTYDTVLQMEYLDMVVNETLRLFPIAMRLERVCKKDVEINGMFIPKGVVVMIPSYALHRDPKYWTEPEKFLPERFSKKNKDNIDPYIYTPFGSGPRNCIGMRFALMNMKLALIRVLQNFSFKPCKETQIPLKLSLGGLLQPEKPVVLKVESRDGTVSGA

CC(=O)CC(c1ccccc1)c1c(O)c2ccccc2oc1=O (stereo not given)
active: CYP2E1 (gene 1571) 73.8 µM
inactive: CYP2C9 (gene 1559) | CYP4A11 (gene 1579) | [1] | [2] | [3] | [4] | CYP3A5 (gene 1577) | [5] | [6] | [7] | [8] | [9] | [10] | [11] | [12] | [13]

CC(C)c1cccc(C(C)C)c1NC(=O)NS(=O)(=O)c1cc(C(C)(C)O)co1
active: CYP2E1 (gene 1571) 33.9 µM | CYP4A11 (gene 1579) 29.5 µM | [14] 3.54 µM | [5] 43.1 µM | [6] 31.6 µM
inactive: CYP2C9 (gene 1559) | [2] | [3] | [4] | CYP3A5 (gene 1577) | [15] | [7] | [8] | [9] | [10] | [11] | [12] | [13]
